Consider 20 compounds from PubChem BioAssay.

“And” between values parts separate entries of the source, which are not always exact repeats. Identical values can stand only once. The source made the active and inactive calls.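 How the source made its calls, unless noted: active means compounds whose cell count with miR-34 switched on is under 0.7 times the count with it off; inactive means the rest.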

Assay [1] is described as follows: hESC survival regulators, cell-based (AID 493140; call rule not given here;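 further: cells exposed to compounds for four days before counting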). The following applies: human embryonic stem cell survival screen; stronger effect = higher value.
The nature of assay [2]: sensitizers of A549 cells to miR-34 induction, primary screen, imaging, A549 dox-inducible miR-34, nuclei and caspase counts (AID 1347080). Particulars: A549 miR-34 inducible, Hoechst nuclei count, 48 h.
Assay [3] in a line: inhibitors of Cryptococcus chitosan production, flow cytometry, Cibacron Brilliant Red staining (AID 1347148; call rule not given here;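 further: compound exposure lasted three days at 37 degrees C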). The following applies: Cryptococcus neoformans chitosan, stronger effect = lower value; at 10 µM unless noted.
A short description of assay [4]: circadian clock period modulators, cell-based, LOPAC library, luminescence reporter (AID 2774; call rule not given here;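 further: values are relative to mean of DMSO wells on each plate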). The following applies: circadian reporter cells, at 7 µM, actives lie on both sides.
The test system of assay [5] is Hepatitis C virus NS3 helicase. As to the kind of experiment: HCV NS3 helicase inhibitors, primary screen, biochemical, fluorescence polarization, LOPAC1280 library (AID 687035; in the data active means inhibition above about 37%). Particulars: Purified HCV NS3 helicase, Cy5-dT15 ssDNA binding fluorescence polarization; stronger effect = higher value; concentration not given here. Background: Fluorescence polarisation rises when a labelled molecule tumbles more slowly, as on binding a larger partner.

Assay [6] in a line: Cy5 fluorescence quenching or enhancement artefacts, artefact control for HCV NS3 helicase inhibitor project, biochemical, LOPAC1280 (AID 687037; call rule not given here). Particulars: Cy5-DNA-NS3h complex fluorescence interference counterscreen. A general note: The purpose of a counterscreen is to sort out artefacts and off-target activity.
Assay [7] can be described thus: phospholipid biosynthesis inhibitors in animal cells, primary screen, cell-based, LOPAC library, screen 4 (AID 1347384; call rule not given here). Particulars: phospholipid biosynthesis inhibition screen, at 10 µM.
Assay [8] can be described thus: viability rescue of complex I mutant cybrids, primary screen, cell-based, galactose medium, ATP luminescence (AID 1645843;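 active means z-score of at least 1.8 in each of two replicates, scored against plate mean and spread of sample wells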;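 further: positive z means more ATP and so rescue of galactose-driven cybrid death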). Particulars: complex I mutant cybrid cells, 72 h, stronger effect = higher value.
The nature of assay [9]: liver-stage malaria parasite growth inhibition, primary screen, cell-based, HepG2, luciferase luminescence, HepG2 viability (AID 624349; in the data active means parasite load remaining mostly below about 12%, no sharp cut-off; inactive means mostly above about 10%;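 further: 100% = mean of DMSO negative control wells on the same plate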). The following applies: P. berghei liver stage in HepG2, luciferase luminescence, concentration not given here; parasite load remaining: stronger effect = lower value; viability: measured here: HepG2 viability without parasites.
A short description of assay [10]: survival rescue of mitochondrial mutant cells in low glucose, primary screen, MELAS cybrids, Rieske KO mouse fibroblasts, CellTiter-Glo (AID 1508586;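 active means mean z-score across replicates of 1.96 or higher in either the MELAS or the Rieske mutant cell line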;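 further: z relative to plate mean and SD of compound and empty wells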). Background: In ATP-based viability assays light output follows the ATP content of the culture.
[11] abbreviates: stronger effect = lower value, cell number ratio, induced over uninduced.
Setting [12] is: measured here: relative caspase fold change +Dox/-Dox.
Setting [13] is: measured here: total cells with miR-34 induction, stronger effect = lower value.
Setting [14] is: measured here: total cells without miR-34 induction.
The mark [15] stands for this setting: MELAS cybrid survival, CellTiter-Glo 48 h, stronger effect = higher value.
Setting [16] is: Rieske KO mouse fibroblast survival, CellTiter-Glo 72 h.

Turning to `CC/C=C\C/C=C\C/C=C\C/C=C\C/C=C\CCCCCC(=O)O`, the survival in [1] is 78 (inactive). Also, the fold change in [2] (setting [11]) is 0.983 (inactive) and 0.953 (inactive); in assay [2] (setting [12]), 0.972 and 0.777. Further, the cell count in assay [2] (setting [13]) is 5080 and 5820; in assay [2] (setting [14]) it was 5170 and 6110. The fold fluorescence in assay [3] is 5.56 (inactive).

Regarding `CC12C(=O)OC(=O)C1(C)C1CCC2O1` (stereo not given), in assay [4], the period change is -0.375 h (inactive). For the same compound, the survival in assay [1] was 0 (inactive). Moreover, the inhibition (in general, the change of the read-out against control, counted positive when it falls) in assay [5] was 0% (inactive). Moreover, the fluorescence ratio (interference) in [6] is 1 (inactive). The fold change is 1.31 (inactive) and 0.948 (inactive) in assay [2] (setting [11]); 1.51 and 0.943 in [2] (setting [12]). The cell count in assay [2] (setting [13]) was 607 and 462; in assay [2] (setting [14]), 465 and 488. The fold fluorescence in assay [3] is 5.03 [at 254.8 µM] (inactive). In assay [7], the outcome was inactive. For the same compound, the z-score in assay [8] was -1.43 (inactive).

For `O=C(O)CCC/C=C\C[C@H]1C(=O)C[C@@H](O)[C@@H]1/C=C/[C@@H](O)Cc1ccccc1`, the fold change in assay [2] (setting [11]) is 0.985 (inactive); in [2] (setting [12]), 1.05. For the same compound, the cell count came out at 5810 in [2] (setting [13]) and 5900 in [2] (setting [14]).

As for `NC(=Nc1ccccc1)NC(=O)c1nc(Cl)c(N)nc1N`, in [4], the period change is -0.435 h (inactive). For the same compound, in [9], the parasite load remaining was 58.8% (inactive). For the same compound, the viability (usually the share of living cells, or the viability signal relative to a control) in assay [9] came to 98%. In addition, the inhibition in assay [5] is -2% (inactive). For the same compound, the fluorescence ratio (interference) in assay [6] was 1 (inactive). The fold change in assay [2] (setting [11]) is 1.04 (inactive) and 0.937 (inactive) and 0.841 (inactive); in assay [2] (setting [12]), 1.01 and 1.25 and 1.03. The cell count in assay [2] (setting [13]) is 5840 and 3000 and 8780; in [2] (setting [14]), 5620 and 3200 and 10400. Moreover, in [3], the fold fluorescence was 5.89 [at 163.5 µM] (inactive). Moreover, in [7], the compound was classed as inactive. Besides, the z-score in assay [10] (setting [15]) was 1.28 (inactive); in [10] (setting [16]) it was 0.859; in assay [8], -0.925 (inactive) and 0.595 (inactive).

As for `CCCCC[C@H](O)/C=C/C1=C(C/C=C\CCCC(=O)O)C(=O)CC1`, the survival in assay [1] was 130 (inactive). Also, the fold change is 0.969 (inactive) and 0.886 (inactive) in [2] (setting [11]); 1.57 and 1.52 in [2] (setting [12]). Moreover, the cell count in assay [2] (setting [13]) was 6100 and 5600; in assay [2] (setting [14]), 6300 and 6320. The fold fluorescence in [3] is 3.98 (inactive).

On to `CCCCCCCC/C=C\C/C=C\C/C=C\CCCC(=O)NCCO`, for which, in assay [1], the survival is 87.2 (inactive). For the same compound, the fold change is 0.911 (inactive) and 1.07 (inactive) in [2] (setting [11]); 0.981 and 0.763 in [2] (setting [12]). The cell count in assay [2] (setting [13]) was 6100 and 5740; in [2] (setting [14]), 6690 and 5350. Besides, in assay [3], the fold fluorescence is 4.64 (inactive).

Turning to `CS(=O)(=O)Nc1ccc([N+](=O)[O-])cc1OC1CCCCC1`, the fold change in assay [2] (setting [11]) is 0.816 (inactive) and 0.974 (inactive); in assay [2] (setting [12]), 1.1 and 1.38. The cell count in assay [2] (setting [13]) was 4510 and 5650; in assay [2] (setting [14]) it was 5530 and 5800. Moreover, the fold fluorescence in assay [3] is 5.81 [at 159.1 µM] (inactive).

With `CCCCC/C=C\C/C=C\C/C=C\C/C=C\CCCC(=O)O[C@H](COCCCCCCCCCCCCCCCC)COP(=O)([O-])OCC[N+](C)(C)C`, the fold change is 0.94 (inactive) and 0.936 (inactive) in assay [2] (setting [11]); 1.77 and 0.976 in [2] (setting [12]). The cell count was 5550 and 5760 in assay [2] (setting [13]); 5910 and 6160 in assay [2] (setting [14]).

As for `C[C@H](CCCO)[C@H]1CC[C@H]2[C@@H]3[C@H](O)C[C@H]4CC(=O)CC[C@]4(C)[C@H]3C[C@H](O)[C@]12C`, the values for the fold change in assay [2] (setting [11]) and in [2] (setting [12]) were 0.847 (inactive) and 0.203, respectively. Also, the cell count in [2] (setting [13]) amounted to 4760; in assay [2] (setting [14]), 5610.

Turning to `CC(=O)OCOC(=O)CN(CC(=O)OCOC(C)=O)c1ccccc1OCCOc1ccccc1N(CC(=O)OCOC(C)=O)CC(=O)OCOC(C)=O`, the fold change in assay [2] (setting [11]) is 1.04 (inactive) and 0.871 (inactive); in [2] (setting [12]) it was 1.07 and 0.533. Besides, the cell count is 2560 and 5870 in [2] (setting [13]); 2460 and 6740 in [2] (setting [14]). Moreover, the fold fluorescence in assay [3] was 5.04 [at 65.4 µM] (inactive). In addition, the z-score in assay [10] (setting [15]) was -0.31 (inactive); in assay [10] (setting [16]), 0.894.

In the case of `CC/C=C\C/C=C\C/C=C\C/C=C\C/C=C\C/C=C\CCC(=O)O`, the survival in assay [1] was 81.3 (inactive). For the same compound, the fold change was 0.965 (inactive) and 0.982 (inactive) in assay [2] (setting [11]); 0.949 and 0.678 in assay [2] (setting [12]). Besides, the cell count in [2] (setting [13]) was 5660 and 5960; in assay [2] (setting [14]) it was 5860 and 6070. Also, the fold fluorescence in [3] is 4.24 (inactive).

As to `CC(CN1CCC(n2c(=O)[nH]c3cc(Cl)ccc32)CC1)NC(=O)c1ccc2ccccc2c1` (stereo not given), the results for the fold change in assay [2] (setting [11]) and in assay [2] (setting [12]) were 1.08 (inactive) and 1.2, respectively. The figures for the cell count in [2] (setting [13]) and in assay [2] (setting [14]) were 5810 and 5380, respectively.

In the case of `O=P(O)(O)O[C@H]1[C@H](O)[C@@H](O)[C@H](OP(=O)(O)O)[C@@H](OP(=O)(O)O)[C@H]1O`, the fold change was 1 (inactive) in [2] (setting [11]) and 0.768 in assay [2] (setting [12]). The results for the cell count in [2] (setting [13]) and in assay [2] (setting [14]) were 5340 and 5330, respectively.

With `O=C1C(Nc2ccccc2)=CC(=O)c2ncccc21`, the fold change in [2] (setting [11]) is 0.735 (inactive) and 0.883 (inactive); in [2] (setting [12]), 1.99 and 0.965. The cell count was 1070 and 904 in assay [2] (setting [13]); 1450 and 1020 in [2] (setting [14]). In addition, the fold fluorescence in assay [3] was 7.9 [at 199.8 µM] (inactive).

Take `CC[N+](C)(CC)CCC[n+]1c(-c2ccccc2)c2cc(N)ccc2c2ccc(N)cc21`: in assay [1], the survival was 5.17 (inactive). For the same compound, the parasite load remaining in assay [9] is 62.2% (inactive). Besides, the viability in assay [9] came out at 92.5%. Further, the fold change is 0.82 (inactive) and 0.917 (inactive) in assay [2] (setting [11]); 1.46 and 1.13 in assay [2] (setting [12]). Moreover, the cell count was 7160 and 5250 in assay [2] (setting [13]); 8730 and 5720 in assay [2] (setting [14]). In assay [3], the fold fluorescence was 8.39 [at 120.6 µM] (inactive). Besides, the z-score in [10] (setting [15]) is -0.661 (inactive); in assay [10] (setting [16]), 1.71.

On to `CCc1c(OCCCCCC(C)(C)c2nn[nH]n2)cc(O)cc1C(C)=O`, for which the values for the fold change in [2] (setting [11]) and in assay [2] (setting [12]) were 1.03 (inactive) and 0.73, respectively. Also, the cell count in assay [2] (setting [13]) worked out at 6030; in [2] (setting [14]) it was 5840.

Take `CC/C=C\C/C=C\C/C=C\C/C=C\CCCCCCC(=O)O`: the fold change is 1.03 (inactive) in [2] (setting [11]) and 1 in assay [2] (setting [12]). For the same compound, the cell count in assay [2] (setting [13]) came to 5320; in assay [2] (setting [14]), 5150.

For `O=C1NC(O)=NC1(c1ccccc1)c1ccccc1`, in assay [4], the period change was -0.095 h (inactive). Also, the inhibition in [5] was -2% (inactive). In addition, the fluorescence ratio (interference) in assay [6] was 1.1 (inactive). Further, the fold change in [2] (setting [11]) is 0.966 (inactive) and 0.93 (inactive); in [2] (setting [12]) it was 1.46 and 0.866. For the same compound, the cell count in assay [2] (setting [13]) is 9800 and 7860; in [2] (setting [14]), 10100 and 8450. Also, the fold fluorescence in [3] is 4.71 [at 198.2 µM] (inactive). Moreover, the z-score was -0.314 (inactive) in [10] (setting [15]), -0.0769 in [10] (setting [16]) and 0.26 (inactive) in assay [8].

As for `NC(=S)NCCC[C@H](N)C(=O)O`, the fold change in [2] (setting [11]) is 0.92 (inactive) and 1.03 (inactive); in assay [2] (setting [12]) it was 1.34 and 0.799. The cell count was 5590 and 6220 in [2] (setting [13]); 6080 and 6060 in [2] (setting [14]). Besides, the fold fluorescence in [3] was 2.92 [at 261.4 µM] (inactive).

On to `C[C@@]1(C2CCCC2)Cc2cc(OCC(=O)O)c(Cl)c(Cl)c2C1=O`, for which, in assay [4], the period change is 0.04 h (inactive). Besides, in assay [5], the inhibition is -6% (inactive). The fluorescence ratio (interference) in assay [6] was 1 (inactive). The fold change in assay [2] (setting [11]) is 1.13 (inactive) and 0.909 (inactive); in [2] (setting [12]) it was 0.91 and 1.29. The cell count in assay [2] (setting [13]) was 11200 and 5500; in [2] (setting [14]), 9900 and 6050. Besides, in [3], the fold fluorescence was 4.41 [at 140 µM] (inactive). In addition, the compound was classed as inactive in assay [7]. Also, in [8], the z-score is 0.845 (inactive).
